Experimental data published in PubChem BioAssay (NCATS).
Records with an inconclusive call do not appear. Unless noted, calls come from the whole dose curve; as a rule, active = well fitted curve in either direction with a large enough effect (not every such curve was filed as active); inconclusive = small, poorly fitted or top-dose-only effect, or another doubt; inactive = flat fitted curve, though single readings scatter.

Legend:
[1] = AP1 Signaling Pathway (AID 357); conditions: ME-180 AP-1-bla reporter, EGF-induced, beta-lactamase ratio, 5 h; at 17.2 µM (top of the series) unless noted; note: % is set by controls: 0 for no effect and ±100 for the full control effect
How it was run: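 AP-1-bla ME-180 cells with beta-lactamase reporter under AP-1 response element, stimulated with EC50 EGF; compounds titrated, 5 hours at 37 degrees Celsius. CCF4 read at 460/530 nm ratio; positive and negative modulators judged by AC50.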

[2] = NFAT Signaling Pathway (AID 444); conditions: Jurkat NFAT-bla M1, carbachol, beta-lactamase ratio, 5 h; at 17.2 µM (top of the series) unless noted;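 note: carbachol stimulus at about its EC50 of 1 µM final; % is set by controls: 0 for no effect and ±100 for the full control effect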
How it was run: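 Read-out: CCF4 FRET ratio (460 nm/530 nm) after 1 h RT dye loading, used for %activity and AC50 from titration series. Cells: Jurkat NFAT-β-lactamase/M1 line, treated with compound plus 1 uM carbachol for 5 h, 37 °C.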

[3] = Stat Signaling Pathway (AID 446); conditions: ME-180 SIE beta-lactamase reporter, IL-6 stimulated, 5 h; at 17.2 µM (top of the series) unless noted;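 note: ME-180 cervical cancer cells given 40 pM IL-6 alongside compound; SIE-controlled beta-lactamase reporter measured as 460/530 nm FRET emission ratio; % is set by controls: 0 for no effect and ±100 for the full control effect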
How it was run: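 ME-180 SIE-bla cells; overnight plating; cpd + IL-6 40 pM, 5 h, 37 C; LiveBLAzer 2.5 h RT; 460/530 nm emission ratio. Normalized to 300 pM IL-6 and 125 nM JAK inhibitor controls.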

[4] = target: Glucocorticoid receptor (Homo sapiens) (UniProt P04150); test: GR-GFP Redistribution (AID 450;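 active = compounds whose dose series gives a full or clear partial fitted curve of increased nuclear translocation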; note: potency is the fitted concentration of half-maximal effect)
Sequence of Glucocorticoid receptor (Homo sapiens) (P04150 whole entry, looked up): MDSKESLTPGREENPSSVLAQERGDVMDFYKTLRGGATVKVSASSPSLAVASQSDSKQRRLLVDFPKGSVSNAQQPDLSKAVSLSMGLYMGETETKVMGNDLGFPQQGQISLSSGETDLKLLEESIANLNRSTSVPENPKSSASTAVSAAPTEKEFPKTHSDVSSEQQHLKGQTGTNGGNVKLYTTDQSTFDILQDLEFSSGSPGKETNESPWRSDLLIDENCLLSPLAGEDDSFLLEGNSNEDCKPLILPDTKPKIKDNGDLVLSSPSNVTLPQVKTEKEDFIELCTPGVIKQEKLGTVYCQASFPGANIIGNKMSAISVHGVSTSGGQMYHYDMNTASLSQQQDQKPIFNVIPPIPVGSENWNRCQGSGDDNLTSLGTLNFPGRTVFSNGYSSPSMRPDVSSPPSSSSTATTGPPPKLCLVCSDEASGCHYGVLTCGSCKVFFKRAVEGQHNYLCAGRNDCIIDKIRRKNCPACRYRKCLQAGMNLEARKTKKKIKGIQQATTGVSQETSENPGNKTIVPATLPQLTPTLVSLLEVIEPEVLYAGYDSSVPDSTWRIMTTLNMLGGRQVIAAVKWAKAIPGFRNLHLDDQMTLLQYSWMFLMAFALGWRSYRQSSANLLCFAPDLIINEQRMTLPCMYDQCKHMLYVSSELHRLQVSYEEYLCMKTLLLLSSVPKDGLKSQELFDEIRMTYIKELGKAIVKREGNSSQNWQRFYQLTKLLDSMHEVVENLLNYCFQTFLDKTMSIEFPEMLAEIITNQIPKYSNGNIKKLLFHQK

COc1ccccc1C(=O)Nc1cc(Cl)ccc1O
inactive: activity change, negative = inhibition [1] -12.2% | activity change, negative = inhibition [2] -2.92% | activity, negative = inhibition [3] -4.42% | Potency [4] > 20.6 µM

CCOC(=O)CSc1nc(C)c(C(C)=O)cc1C#N
inactive: activity change, negative = inhibition [1] 8.73% | activity change, negative = inhibition [2] -3.61% | activity, negative = inhibition [3] 6.11% | Potency [4] > 20.6 µM

COc1ccc(-c2nc3n(n2)C(=O)CC(c2ccco2)S3)cc1 (stereo not drawn)
inactive: activity change, negative = inhibition [1] -9.14% | activity change, negative = inhibition [2] 0.813% | activity, negative = inhibition [3] -11.3% | Potency [4] > 20.6 µM

O=c1cc(NCc2ccccc2)nc2n1CCCS2
inactive: activity change, negative = inhibition [1] 5.41% | activity change, negative = inhibition [2] 19% | activity, negative = inhibition [3] -19.7% | Potency [4] > 20.6 µM

COc1ccc(-n2ncc3c(NCCCn4ccnc4)ncnc32)cc1
inactive: activity change, negative = inhibition [1] -7.88% | activity change, negative = inhibition [2] -15.7% | activity, negative = inhibition [3] -5.95% | Potency [4] > 20.6 µM

CCOC(=O)CC(=O)CSc1[nH]c(=O)cc(C)c1C#N
inactive: activity change, negative = inhibition [1] 8.86% | activity change, negative = inhibition [2] 2.85% | activity, negative = inhibition [3] 13.5% | Potency [4] > 20.6 µM

Cc1cc(=O)oc(C)c1C(=O)NCCc1ccccc1
inactive: activity change, negative = inhibition [1] 8.18% | activity change, negative = inhibition [2] -8.25% | activity, negative = inhibition [3] 14.6% | Potency [4] > 20.6 µM

Brc1ccc(-c2cnnc(N3CCCC3)n2)cc1
inactive: activity change, negative = inhibition [1] -13.4% | activity change, negative = inhibition [2] 0.485% | activity, negative = inhibition [3] 6.79% | Potency [4] > 20.6 µM

COc1ccc(C(=O)/C=C/Nc2cccc(C)n2)cc1OC
inactive: activity change, negative = inhibition [1] -16.3% | activity change, negative = inhibition [2] 22.7% | activity, negative = inhibition [3] 0.139% | Potency [4] > 20.6 µM

Cc1cccc(C)c1NC(=O)CSCC(=O)c1ccc(O)c(O)c1
inactive: activity change, negative = inhibition [1] -12.4% | activity change, negative = inhibition [2] 22.8% | activity, negative = inhibition [3] -19.4% | Potency [4] > 20.6 µM

Cc1cc(C(F)(F)F)nn1CC(=O)NCC1CCCO1 (stereo not drawn)
inactive: activity change, negative = inhibition [1] 3.74% | activity change, negative = inhibition [2] -11% | activity, negative = inhibition [3] 3.03% | Potency [4] > 20.6 µM

CC1(C)CN(O)CCN1O
inactive: activity change, negative = inhibition [1] 29.1% | activity change, negative = inhibition [2] 0.875% | activity, negative = inhibition [3] 7.69% | Potency [4] > 20.6 µM

O=C(O)C1CC(=O)n2c(nc3ccccc32)S1 (stereo not drawn)
inactive: activity change, negative = inhibition [1] -9.56% | activity change, negative = inhibition [2] -10.4% | activity, negative = inhibition [3] 6.25% | Potency [4] > 20.6 µM

O=C(O)CC(C(=O)OCCOc1ccccc1)N1CCOCC1 (stereo not drawn)
inactive: activity change, negative = inhibition [1] -4.83% | activity change, negative = inhibition [2] -6.82% | activity, negative = inhibition [3] -1.47% | Potency [4] > 20.6 µM

Cc1[nH]c2ccc3c(ncn3CCC#N)c2c1C
inactive: activity change, negative = inhibition [1] 0.919% | activity change, negative = inhibition [2] 9.51% | activity, negative = inhibition [3] -5.09% | Potency [4] > 20.6 µM

Cc1nnc(SCc2nc3ccccc3[nH]2)s1
inactive: activity change, negative = inhibition [1] 1.21% | activity change, negative = inhibition [2] 8.95% | activity, negative = inhibition [3] 4.08% | Potency [4] > 20.6 µM

S=C(N=Nc1ccccc1)NNc1ccccc1
inactive: activity change, negative = inhibition [1] 7.8% | activity change, negative = inhibition [2] 14% | activity, negative = inhibition [3] -0.775% | Potency [4] > 20.6 µM

COc1ccc(C2CC(c3ccccc3)Nc3nc(N)nn32)cc1 (stereo not drawn)
inactive: activity change, negative = inhibition [1] 9.32% | activity change, negative = inhibition [2] -6.69% | activity, negative = inhibition [3] 1.39% | Potency [4] > 20.6 µM

CCOc1ccc2nc(NC(NC(C)=O)(C(=O)OC)C(F)(F)F)sc2c1 (stereo not drawn)
inactive: activity change, negative = inhibition [1] 5.71% | activity change, negative = inhibition [2] 0.18% | activity, negative = inhibition [3] -4.87% | Potency [4] > 20.6 µM

Cc1cc(C)n(-c2nnc(C)n2/N=C/c2ccco2)n1
inactive: activity change, negative = inhibition [1] 4.26% | activity change, negative = inhibition [2] -7.08% | activity, negative = inhibition [3] 2.31% | Potency [4] > 20.6 µM

Cn1c(=O)c2c(nc(NCc3ccc4c(c3)OCO4)n2Cc2ccccc2Cl)n(C)c1=O
inactive: activity change, negative = inhibition [1] -22.3% | activity change, negative = inhibition [2] -8.43% | activity, negative = inhibition [3] -2.58% | Potency [4] > 20.6 µM

O=C(OCCN1CCOCC1)c1ccc2c(c1)OCCO2
inactive: activity change, negative = inhibition [1] -10% | activity change, negative = inhibition [2] 19.9% | activity, negative = inhibition [3] 6.54% | Potency [4] > 20.6 µM

CCOC(=O)c1[nH]c2ccccc2c1NC(=O)CCN1CCN(C(=O)OCC)CC1
inactive: activity change, negative = inhibition [1] -2.19% | activity change, negative = inhibition [2] 1.86% | activity, negative = inhibition [3] -0.665% | Potency [4] > 20.6 µM

COCCCNC(=O)C(C#N)c1nc2ccccc2nc1N1CCCC1 (stereo not drawn)
inactive: activity change, negative = inhibition [1] 5.84% | activity change, negative = inhibition [2] 8.15% | activity, negative = inhibition [3] 20.8% | Potency [4] > 20.6 µM

CC1(C)NC(=O)N(CC(O)COc2cc3ccccc3cc2C(=O)N2CCCCC2)C1=O (stereo not drawn)
inactive: activity change, negative = inhibition [1] -6.63% | activity change, negative = inhibition [2] 8.86% | activity, negative = inhibition [3] -3.07% | Potency [4] > 20.6 µM

CCN(CC)CCN1C(=O)C(=O)/C(=C(/O)c2ccc(Cl)cc2)C1c1ccncc1 (stereo not drawn)
inactive: activity change, negative = inhibition [1] -3.59% | activity change, negative = inhibition [2] 22.9% | activity, negative = inhibition [3] 7.2% | Potency [4] > 20.6 µM

CCOC(=O)c1ccc2nc(NC(NC(C)=O)(C(=O)OC)C(F)(F)F)sc2c1 (stereo not drawn)
inactive: activity change, negative = inhibition [1] -14% | activity change, negative = inhibition [2] -1.54% | activity, negative = inhibition [3] -10.8% | Potency [4] > 20.6 µM

O=C(Nc1ccc2c(c1)OCO2)c1cncc(Br)c1
inactive: activity change, negative = inhibition [1] -12.1% | activity change, negative = inhibition [2] -3.16% | activity, negative = inhibition [3] -14.9% | Potency [4] > 20.6 µM

CCCCC(=O)Nc1c(O)c2ccccc2[nH]c1=O
inactive: activity change, negative = inhibition [1] 4% | activity change, negative = inhibition [2] -5.18% | activity, negative = inhibition [3] 1.28% | Potency [4] > 20.6 µM

Cc1nnc(SCC(=O)N2CCC(C(N)=O)CC2)s1
inactive: activity change, negative = inhibition [1] 4.41% | activity change, negative = inhibition [2] 5.46% | activity, negative = inhibition [3] 7.13% | Potency [4] > 20.6 µM

CC1N(O)C(c2ccc(Cl)cc2Cl)N(O)C1(C)C (stereo not drawn)
inactive: activity change, negative = inhibition [1] -0.0716% | activity change, negative = inhibition [2] -14.6% | activity, negative = inhibition [3] 2.16% | Potency [4] > 20.6 µM

Cc1cccc(OCC(=O)N2CCC(N3CCOCC3)CC2)c1
inactive: activity change, negative = inhibition [1] -0.218% | activity change, negative = inhibition [2] 6.61% | activity, negative = inhibition [3] 2.76% | Potency [4] > 20.6 µM

Cc1cc(/C(O)=C2\C(=O)C(=O)N(CCN(C)C)C2c2ccncc2)ccc1OCc1ccccc1 (stereo not drawn)
inactive: activity change, negative = inhibition [1] -14.5% | activity change, negative = inhibition [2] 17.3% | activity, negative = inhibition [3] 4.75% | Potency [4] > 20.6 µM

CC(NC(=O)NCCCC(=O)O)(C(F)(F)F)C(F)(F)F
inactive: activity change, negative = inhibition [1] 1.88% | activity change, negative = inhibition [2] -1.55% | activity, negative = inhibition [3] 1.17% | Potency [4] > 20.6 µM

COc1cc(C2C(C(C)=O)=C(O)C(=O)N2c2ccc(Br)cn2)ccc1O (stereo not drawn)
inactive: activity change, negative = inhibition [1] 2.47% | activity change, negative = inhibition [2] -15.5% | activity, negative = inhibition [3] -8.75% | Potency [4] > 20.6 µM

Clc1ccc(-n2ncc3c(NCc4ccco4)ncnc32)cc1
inactive: activity change, negative = inhibition [1] -19.6% | activity change, negative = inhibition [2] 1.57% | activity, negative = inhibition [3] -20.9% | Potency [4] > 20.6 µM

COc1cccc(COc2nc3c(c(=O)n(C)c(=O)n3C)n2C)c1
inactive: activity change, negative = inhibition [1] -9.75% | activity change, negative = inhibition [2] 12.8% | activity, negative = inhibition [3] -3.58% | Potency [4] > 20.6 µM

CCN(CC)CCCN1C(=O)C(=O)/C(=C(/O)c2ccc(Cl)cc2)C1c1ccccn1 (stereo not drawn)
inactive: activity change, negative = inhibition [1] -3.4% | activity change, negative = inhibition [2] 5.22% | activity, negative = inhibition [3] -0.716% | Potency [4] > 20.6 µM

N#Cc1c2c(c(-c3ccco3)[nH]c1=O)CCCC2
inactive: activity change, negative = inhibition [1] -0.634% | activity change, negative = inhibition [2] 10.5% | activity, negative = inhibition [3] -2.06% | Potency [4] > 20.6 µM

CC(=O)C1=C(NC(=O)c2ccccc2F)C[C@@H]2[C@H]1C2(C)C
inactive: activity change, negative = inhibition [1] -3.24% | activity change, negative = inhibition [2] -24.2% | activity, negative = inhibition [3] 18.8% | Potency [4] > 20.6 µM

COc1ccc[nH]c1=O
inactive: activity change, negative = inhibition [1] 14.3% | activity change, negative = inhibition [2] -4.63% | activity, negative = inhibition [3] 3.09% | Potency [4] > 20.6 µM

COc1ccc(/C(O)=C2/C(=O)C(=O)N(c3ncccn3)C2c2ccc(OC)c(OC)c2)cc1 (stereo not drawn)
inactive: activity change, negative = inhibition [1] 10.2% | activity change, negative = inhibition [2] -0.912% | activity, negative = inhibition [3] -6.81% | Potency [4] > 20.6 µM

O=S(=O)(NCc1cccnc1)c1cccc2nsnc12
inactive: activity change, negative = inhibition [1] 6.05% | activity change, negative = inhibition [2] -11.1% | activity, negative = inhibition [3] 4.09% | Potency [4] > 20.6 µM

N#CC12CCCCC1CC1CCCCC1(C#N)N2Cc1ccccn1 (stereo not drawn)
inactive: activity change, negative = inhibition [1] 3.99% | activity change, negative = inhibition [2] -14.8% | activity, negative = inhibition [3] 19.1% | Potency [4] > 20.6 µM

COc1ccc(OCC(O)CN2C(=O)NC(C)(C)C2=O)cc1 (stereo not drawn)
inactive: activity change, negative = inhibition [1] -11.2% | activity change, negative = inhibition [2] 0.93% | activity, negative = inhibition [3] 9.74% | Potency [4] > 20.6 µM

Clc1ccc2nc(CSc3nc4ccccc4o3)cn2c1
inactive: activity change, negative = inhibition [1] -4.14% | activity change, negative = inhibition [2] 1.67% | activity, negative = inhibition [3] -8.83% | Potency [4] > 20.6 µM

CCOC(=O)C(OC(=O)c1sc(=S)n(C)c1C)C(C)=O (stereo not drawn)
inactive: activity change, negative = inhibition [1] 18% | activity change, negative = inhibition [2] 6.69% | activity, negative = inhibition [3] 9.46% | Potency [4] > 20.6 µM
